Test results taken from PubChem BioAssay (NCI).
This is part of a sample that, as a whole, favours compounds with a hit. Of some 83,000 tested, about 20% had one in any assay.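 96-well plates, one dose, 48 hours. Percent growth reported; active if below 10.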 Values without a mark were called inactive. Active and inactive are the calls of the source.

What was measured:
Experiment in all cases: NCI-60 one-dose screen, 48 h (100 = growth as untreated, 0 = no growth, -100 = all killed)
Settings in all cases: 10 µM unless noted
NCI-H23 lung = tested on: NCI-H23 lung
NCI-H226 lung = tested on: NCI-H226 lung
NCI-H322M lung = tested on: NCI-H322M lung
HOP-62 NSCLC = tested on: HOP-62 NSCLC
NCI-H460 lung = tested on: NCI-H460 lung
HOP-92 NSCLC = tested on: HOP-92 NSCLC
NCI-H522 lung = tested on: NCI-H522 lung
A549/ATCC NSCLC = tested on: A549/ATCC NSCLC
786-0 renal = tested on: 786-0 renal
COLO 205 colon = tested on: COLO 205 colon

Oc1c(C(c2ccc(F)cc2)N2CCCCC2)ccc2cncnc12 (stereo not given)
growth (NCI-H23 lung): 16.1%
growth (NCI-H226 lung): -0.0481% (active)
growth (NCI-H322M lung): 19.4%
growth (HOP-62 NSCLC): 11.6%
growth (NCI-H460 lung): 4.38% (active)
growth (HOP-92 NSCLC): -14.4% (active)
growth (NCI-H522 lung): 4.34% (active)
growth (A549/ATCC NSCLC): 5.08% (active)
growth (786-0 renal): 23.1%
growth (COLO 205 colon): -30.1% (active)

C#CC[C@@H]1C[C@]2(C)[C@H]3CC=C4[C@H]5[C@@H](C)[C@H](C)CC[C@]5(C(=O)NCCCN5CCN(CCCN)CC5)CC[C@@]4(C)[C@]3(C)CC[C@H]2C(C)(C)[C@H]1OC(C)=O
growth (NCI-H23 lung): 19.8%
growth (NCI-H226 lung): 86.5%
growth (NCI-H322M lung): -48.2% (active)
growth (HOP-62 NSCLC): 58.9%
growth (NCI-H460 lung): -60.7% (active)
growth (HOP-92 NSCLC): -20.5% (active)
growth (NCI-H522 lung): -55.4% (active)
growth (A549/ATCC NSCLC): -23.5% (active)
growth (786-0 renal): -97% (active)
growth (COLO 205 colon): -69.9% (active)

Cc1ccc(NC(=O)Cn2nncc2CN2C(=O)CSC2=O)cc1C
growth (NCI-H23 lung): 96.8%
growth (NCI-H226 lung): 90.7%
growth (NCI-H322M lung): 103%
growth (HOP-62 NSCLC): 98.5%
growth (NCI-H460 lung): 105%
growth (HOP-92 NSCLC): 112%
growth (NCI-H522 lung): 94.8%
growth (A549/ATCC NSCLC): 102%
growth (786-0 renal): 108%
growth (COLO 205 colon): 106%

CC(C)COC(=O)NC(C)(C)C
growth (NCI-H23 lung): 101%
growth (NCI-H226 lung): 104%
growth (NCI-H322M lung): 100%
growth (HOP-62 NSCLC): 107%
growth (NCI-H460 lung): 107%
growth (HOP-92 NSCLC): 98.9%
growth (NCI-H522 lung): 71.5%
growth (A549/ATCC NSCLC): 101%
growth (786-0 renal): 98.1%
growth (COLO 205 colon): 106%

Nc1nc(N)c2c(n1)NC(c1sc(Cl)nc1Cl)CC(c1ccc3c(c1)OCO3)=N2 (stereo not given)
growth (NCI-H23 lung): 39.9%
growth (NCI-H226 lung): 82.7%
growth (NCI-H322M lung): 72.6%
growth (HOP-62 NSCLC): 34.5%
growth (NCI-H460 lung): 13.2%
growth (HOP-92 NSCLC): 56%
growth (NCI-H522 lung): -28.3% (active)
growth (A549/ATCC NSCLC): 36.4%
growth (786-0 renal): 38.1%
growth (COLO 205 colon): 7.12% (active)

O=S(=O)(NCC[C@@H]1C[C@H]1c1ccc2ccccc2c1)c1ccc(C(F)(F)F)cc1
growth (NCI-H23 lung): 84.9%
growth (NCI-H226 lung): 86.1%
growth (NCI-H322M lung): 100%
growth (HOP-62 NSCLC): 105%
growth (NCI-H460 lung): 96.1%
growth (HOP-92 NSCLC): 91.4%
growth (NCI-H522 lung): 83.8%
growth (A549/ATCC NSCLC): 85.3%
growth (786-0 renal): 96.3%
growth (COLO 205 colon): 105%

O=C(NO)c1ccc(NCc2csc3ccccc23)cc1
growth (NCI-H23 lung): 48.5%
growth (NCI-H226 lung): 64.8%
growth (NCI-H322M lung): 85.7%
growth (HOP-62 NSCLC): 65.3%
growth (NCI-H460 lung): 39.8%
growth (HOP-92 NSCLC): 71.7%
growth (NCI-H522 lung): 33.1%
growth (A549/ATCC NSCLC): 70.3%
growth (786-0 renal): 71.3%
growth (COLO 205 colon): 50.1%

COc1ccc(C2CC(c3cccc(Nc4ccnc5cc(Cl)ccc45)c3)=NN2c2ccccc2)cc1 (stereo not given)
growth (NCI-H23 lung): 80%
growth (NCI-H226 lung): 89%
growth (NCI-H322M lung): 75%
growth (HOP-62 NSCLC): 60%
growth (NCI-H460 lung): 43.7%
growth (HOP-92 NSCLC): 57.8%
growth (NCI-H522 lung): 54.4%
growth (A549/ATCC NSCLC): 52.1%
growth (786-0 renal): 91.8%
growth (COLO 205 colon): 80.4%

COc1ccc(-c2cnc3ccnn3c2-c2cc(OC)c(OC)c(OC)c2)cc1
growth (NCI-H23 lung): 42.7%
growth (NCI-H226 lung): 65.5%
growth (NCI-H322M lung): 55.8%
growth (HOP-62 NSCLC): 40%
growth (NCI-H460 lung): 11.1%
growth (HOP-92 NSCLC): 103%
growth (NCI-H522 lung): 10.1%
growth (A549/ATCC NSCLC): 46.8%
growth (786-0 renal): 40.3%
growth (COLO 205 colon): -31.2% (active)

CCOc1ccc([C@@H]2[C@@H](Oc3ccccc3)C(=O)N2c2cc(OC)c(OC)c(OC)c2)cc1
growth (NCI-H23 lung): 23.9%
growth (NCI-H226 lung): 41.5%
growth (NCI-H322M lung): 38.6%
growth (HOP-62 NSCLC): 27.4%
growth (NCI-H460 lung): 7.32% (active)
growth (HOP-92 NSCLC): 63.3%
growth (NCI-H522 lung): 10.5%
growth (A549/ATCC NSCLC): 23.1%
growth (786-0 renal): 10.1%
growth (COLO 205 colon): -47.2% (active)

CCOC(=O)c1ccc(NC(=O)NC2=NCCS2)cc1
growth (NCI-H23 lung): 18.4%
growth (NCI-H226 lung): 13.5%
growth (NCI-H322M lung): 77.7%
growth (HOP-62 NSCLC): 35.7%
growth (NCI-H460 lung): 19.5%
growth (HOP-92 NSCLC): 73.6%
growth (NCI-H522 lung): 20.8%
growth (A549/ATCC NSCLC): 22.5%
growth (786-0 renal): 33.8%
growth (COLO 205 colon): 103%

CCN(CC)C(Cl)=Nc1ccc(Cl)cc1
growth (NCI-H23 lung): 104%
growth (NCI-H226 lung): 96.2%
growth (NCI-H322M lung): 103%
growth (HOP-62 NSCLC): 99.8%
growth (NCI-H460 lung): 106%
growth (HOP-92 NSCLC): 108%
growth (NCI-H522 lung): 91.1%
growth (A549/ATCC NSCLC): 97.3%
growth (786-0 renal): 99.8%
growth (COLO 205 colon): 103%

CC(=O)N(C)c1ccc(Nc2cc(C)[nH]c3ccc4ncnc4c23)cc1
growth (NCI-H23 lung): 50.4%
growth (NCI-H226 lung): 54.8%
growth (NCI-H322M lung): 77%
growth (HOP-62 NSCLC): 54.3%
growth (NCI-H460 lung): 22.4%
growth (HOP-92 NSCLC): -2.3% (active)
growth (NCI-H522 lung): 22.1%
growth (A549/ATCC NSCLC): 67.2%
growth (786-0 renal): 55.8%
growth (COLO 205 colon): 53.3%

O=C(/C=C/c1cn(-c2ccccc2)nc1-c1cccc(Nc2ccnc3cc(Cl)ccc23)c1)c1ccc2c(c1)OCO2
growth (NCI-H23 lung): 101%
growth (NCI-H226 lung): 99.1%
growth (NCI-H322M lung): 86.2%
growth (HOP-62 NSCLC): 107%
growth (NCI-H460 lung): 102%
growth (HOP-92 NSCLC): 88.1%
growth (NCI-H522 lung): 127%
growth (A549/ATCC NSCLC): 93.4%
growth (786-0 renal): 99.8%
growth (COLO 205 colon): 102%
